# PubChem BioAssay AID777 (Sanford-Burnham Center for Chemical Genomics, 2007)
# In all, about 96,000 compounds went through this assay and about 19,000 (20%) were called active.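 How the source made its calls: active means blocking of liver enzyme CYP2C9 beyond about 50% at 5 µM (limit read from the data); inactive means the rest.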 The list is a sample of the results.
# Biological target: Cytochrome P450 2C9 (Homo sapiens) (UniProt P11712)
# Assay: blockers of cytochrome P450 2C9 activity – biochemical, luminescence, ADME assay, primary screen (AID 777)
# Details: CYP2C9 Supersomes, luciferin-H conversion, at 5 µM, stronger effect = higher value
# Cytochrome P450 2C9 (Homo sapiens), sequence (P11712 whole entry, looked up): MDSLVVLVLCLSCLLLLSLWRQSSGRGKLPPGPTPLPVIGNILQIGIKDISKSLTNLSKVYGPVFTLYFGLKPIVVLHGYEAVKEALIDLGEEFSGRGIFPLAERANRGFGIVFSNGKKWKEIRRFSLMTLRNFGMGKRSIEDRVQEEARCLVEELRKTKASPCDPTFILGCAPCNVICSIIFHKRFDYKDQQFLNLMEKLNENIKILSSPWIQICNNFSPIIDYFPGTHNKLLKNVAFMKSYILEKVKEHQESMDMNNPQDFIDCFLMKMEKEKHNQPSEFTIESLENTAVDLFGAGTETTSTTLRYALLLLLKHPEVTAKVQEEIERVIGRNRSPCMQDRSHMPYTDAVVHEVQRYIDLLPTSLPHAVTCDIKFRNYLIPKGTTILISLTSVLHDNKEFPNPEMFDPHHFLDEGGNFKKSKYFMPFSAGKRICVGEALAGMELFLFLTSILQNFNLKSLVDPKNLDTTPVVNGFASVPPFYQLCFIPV
row,Structure (SMILES),inhibition
1,CCOC(=O)C1CCN(C(=O)c2oc3ccc(S(=O)(=O)N4CCCCCC4)cc3c2C)CC1,53.6% (active)
2,CC(C)C[C@@H](N)c1nnc(SCC(=O)c2ccc(Cl)cc2)o1,49.8% (inactive)
3,Cc1ccc(-n2c(C)cc(/C=C(\C#N)C(=O)NCC3CCCO3)c2C)cc1 (stereo unspecified),13.8% (inactive)
4,CC(=O)c1c(C)n([O-])c2ccccc2[n+]1=O,-1.1% (inactive)
5,Clc1ccc(Cn2ncc3c(NCc4cccnc4)ncnc32)cc1,49.7% (inactive)
6,COC(=O)c1ccc(CSc2nc3ccccc3c(=O)n2-c2cccc(OC)c2)o1,100% (active)
7,COC(=O)c1sccc1NC(=O)c1cc(OC)c(OC)c(OC)c1,7.6% (inactive)
8,Cn1cc(CCC(=O)NCc2ccc3c(c2)OCO3)c2ccccc21,-124% (inactive)
9,CCOc1cc(C)c(Cl)cc1S(=O)(=O)n1nnc2ccccc21,39.1% (inactive)
10,O=c1[nH]nc(CSCc2ccccc2Cl)[nH]1,-20.8% (inactive)
11,COc1ccc(N2CCN(C3CC(=O)N(c4ccc5c(c4)OCCO5)C3=O)CC2)cc1 (stereo unspecified),-1% (inactive)
12,OCCN1CCOCCOCCN(CCO)CCN(CCO)CC1,12.8% (inactive)
13,CCCc1cc(=O)[nH]c(SCc2ccc(C#N)cc2)n1,60.3% (active)
14,COC(C)(C)[C@]12CC(O)(C(C)C)ON1[C@H]1CCCCC1N2O (stereo partly specified),-1.4% (inactive)
15,N#C/C(=C(/O)Cc1cccc2ccccc12)c1nc2ccccc2s1,76.6% (active)
16,O=S(=O)(c1ccc(F)cc1)n1ccc(-c2cnc(-c3ccccc3)s2)n1,53.9% (active)
17,Cc1ccc(S(=O)(=O)N2CCC(C(=O)OCC(=O)N3CC(=O)Nc4ccccc43)CC2)cc1,54.7% (active)
18,CCOC(=O)CSc1nnc(CNc2ccc(F)cc2)o1,14.8% (inactive)
19,CC(C)(C)c1nc(NCC2CCCO2)c2nnn(Cc3ccccc3)c2n1 (stereo unspecified),32.7% (inactive)
20,Cc1ccc(C(=O)Nc2c(C#N)c(C)c(C)n2Cc2ccccc2)cc1,22.4% (inactive)
21,COCCN(C(=O)c1ccco1)c1nnc(-c2ccc(OC)cc2)s1,9% (inactive)
22,COC(=O)c1ccc2c(=O)n(CC3CCCO3)c(=S)[nH]c2c1 (stereo unspecified),6.5% (inactive)
23,O=c1cc(CO)oc(CN2CCC(Cc3ccccc3)CC2)c1O,4.2% (inactive)
24,COc1ccc(-c2oc3ncn(Cc4ccco4)c(=N)c3c2-c2ccc(OC)cc2)cc1,27.6% (inactive)
25,CCCSc1nsc(N)n1,16.4% (inactive)
26,COc1cc(C2C(C#N)=C(N)Oc3n[nH]c(-c4ccccn4)c32)cc(OC)c1OC (stereo unspecified),-6.2% (inactive)

row,Structure (SMILES),inhibition
1,CCOc1ccccc1C(=O)NCc1ccco1,-0.6% (inactive)
2,CCOC(=O)c1c(C(C#N)C#N)cc(C)nc1C,41.1% (inactive)
3,Cc1noc(C)c1C(=O)NC(C)c1ccc2c(c1)OCO2 (stereo unspecified),32.6% (inactive)
4,Cc1noc(NS(=O)(=O)c2ccc(N/C=C/C(=O)c3ccccc3)cc2)c1C,93.9% (active)
5,CCC(c1nnnn1Cc1ccccc1)N(Cc1cc2cc(OC)ccc2[nH]c1=O)CC1CCCO1 (stereo unspecified),66.2% (active)
6,O=C(NCc1ccc(Cl)c(Cl)c1)c1cccnc1,14.6% (inactive)
7,O=C(Cn1cc2c(n1)CCCCC2)NCCN1CCOCC1,-11.3% (inactive)
8,CC1CC(C)CN(C/C=C/c2ccccc2[N+](=O)[O-])C1 (stereo unspecified),9.8% (inactive)
9,CCOCCOCCC(C(=O)O)P(=O)(c1ccccc1)c1ccccc1 (stereo unspecified),-7.7% (inactive)
10,Cc1cccc(N2CCN(C(=O)C3CCN(S(=O)(=O)c4cnc[nH]4)CC3)CC2)c1C,30.4% (inactive)
11,Cn1cc(S(=O)(=O)N2CCN(c3ccc(F)cc3)CC2)c(=O)n(C)c1=O,-8.1% (inactive)
12,Cc1ccc(Cc2cncc(O)c2)cc1S(=O)(=O)O,0.1% (inactive)
13,COc1ccc(CCN(Cc2cc3cccc(C)c3[nH]c2=O)C(=O)N2CCCC2)cc1OC,32.5% (inactive)
14,COc1ccc(S(=O)(=O)N2CCN(C(=O)c3cccs3)CC2)cc1OC,-35.4% (inactive)
15,COc1ccc2c(Cl)c(C(=O)NCc3ccco3)sc2c1,-31.6% (inactive)
16,COC(=O)c1ccc(Cc2ccccc2)o1,-29.6% (inactive)
17,CC(C)(C)c1ccc(OC2=CS(=O)(=O)c3ccccc32)cc1,79% (active)
18,CCCCn1c(=S)[nH]c2ncccc2c1=O,13.8% (inactive)
19,O=C(c1ccc(-n2cnnn2)cc1)N1CCN(C(c2ccccc2)c2ccccc2)CC1,83.4% (active)
20,N#Cc1c(N)sc2c1CCN(C(=O)OCc1ccccc1)C2,97.9% (active)
21,CCc1nc2oc3ccccc3c(=O)c2c(=O)n1Cc1ccc(OC)cc1,6.4% (inactive)
22,Cc1noc(C)c1COC(=O)Cn1c(C)nc2ccccc21,10.7% (inactive)
23,O=C(CN1CCN(c2nc(-c3ccccc3)cs2)CC1)NCc1ccc2c(c1)OCO2,91.4% (active)
24,Cc1cccc(C(=O)Nc2ccc(C(=O)/C=C/c3cccs3)cc2)c1,26.4% (inactive)
25,O=C(N1CCOCC1)N1CCOCC1,-8.2% (inactive)
26,CCCCC(=O)Nc1ccc2c(c1)C(=O)NC2=O,14% (inactive)

row,Structure (SMILES),inhibition
1,CC(=O)NS(=O)(=O)c1ccccc1,0.2% (inactive)
2,COc1ccccc1-c1n[nH]c2c1[C@H](C)CC[C@H]2C(C)C,36.5% (inactive)
3,COc1cccc(-c2nc(S(=O)(=O)c3ccccc3)c(N3CCOCC3)o2)c1,27.5% (inactive)
4,C#CCSc1nnc(-c2sc3ccccc3c2Cl)o1,26.7% (inactive)
5,Cc1ccc(Oc2ccc3c(c2)C(=O)N(c2cccc4cccnc24)C3=O)cc1,-11.5% (inactive)
6,CSc1ccc(CCNC(=O)C2CCN(c3nnc(-n4cccc4)s3)CC2)cc1,37% (inactive)
7,CSc1ccc(Cl)c(C(=O)OCC(=O)N2CC(C)OC(C)C2)c1 (stereo unspecified),-24.7% (inactive)
8,CCN(CC)C(=O)CSc1nnc(-c2cccc(OC)c2)o1,-55.9% (inactive)
9,CCCCNC(=O)CSc1nc2ccc(NC(=O)CSc3nnc(COc4ccccc4C)n3C)cc2s1,75.1% (active)
10,c1ccc(CC2CCN(c3nc4ccccc4n4cnnc34)CC2)cc1,20.5% (inactive)
11,C=C(C)CSc1nnc(-c2ccc(C)cc2)n1N,1.1% (inactive)
12,Cc1cccc(C)c1NC1=NC(=S)N(c2ccc(N(C)C)cc2)C1(C)C,-27.7% (inactive)
13,CC(=O)N1Cc2ccccc2CC1C(=O)O (stereo unspecified),-18.6% (inactive)
14,c1ccc(Nc2n[nH]nc2-c2ccccc2)cc1,28.9% (inactive)
15,Cc1ccc(C(=O)N(CN2CCCC2=O)c2ccc(F)cc2)cc1,-20% (inactive)
16,O/N=C(\c1ccc2c(c1)OCCO2)C1CCCCC1,35.2% (inactive)
17,Cc1cc(C)nc(SC(C)C(=O)N/N=C/c2cccs2)n1 (stereo unspecified),41.1% (inactive)
18,Cc1cc(NS(=O)(=O)c2ccccc2)no1,12.3% (inactive)
19,Cc1cc(C(F)(F)F)nn1CC(=O)N1CCCC1,1% (inactive)
20,CCCCn1c(CN2CCN(CCO)CC2)nc2ccccc21,1.5% (inactive)
21,CCOc1ccc2cc(C#N)c(SCC(=O)OC)nc2c1,21.4% (inactive)
22,COc1ccc(CCNC(=O)CCCCn2c(=O)[nH]c3ccccc3c2=O)cc1OC,68.4% (active)
23,CCOc1c(Cl)cc(/C=N/O)cc1OC,-30% (inactive)
24,COC(=O)c1[nH]c2ccccc2c1NS(=O)(=O)c1ccc(OC)cc1OC,74.8% (active)
25,CC(NC(=O)C1CCC(CNc2c(N3CCOCC3)c(=O)c2=O)CC1)c1ccccc1 (stereo unspecified),-6.7% (inactive)
26,CSc1ccccc1C(=O)Nc1cccc(C(C)=O)c1,27.8% (inactive)

row,Structure (SMILES),inhibition
1,COc1ccc(Nc2nc(Cl)nc(NCc3ccco3)n2)cc1,5.9% (inactive)
2,CCOc1nc(NCCN2CCOCC2)nc(Nc2ccc(C)cc2)n1,13% (inactive)
3,Cn1c(=O)c2c(SCC(=O)N3CCOCC3)nc(C3CC3)nc2n(C)c1=O,8.1% (inactive)
4,CCN(CC)C(=O)CN(c1cccc(OC)c1)S(=O)(=O)c1ccc(C)cc1,94% (active)
5,COc1cccc(-c2nn(C)c3sc(C(=O)N4CCN(c5ccccc5)CC4)cc23)c1,68.5% (active)
6,COc1ccc(NC(=O)NC2CC3CCCC(C2)N3Cc2ccccc2)cc1 (stereo unspecified),-6.4% (inactive)
7,Cn1c(CNc2nc(-c3ccccc3)cs2)nnc1SCC(=O)c1ccccc1,65.7% (active)
8,Cc1c(C(=O)N2CCOCC2)[nH]c2ccc(OCc3ccccc3)cc12,72.7% (active)
9,O=C(CC1CCCCC1)Nc1c2c(nn1-c1ccc(F)cc1)CS(=O)(=O)C2,-6.5% (inactive)
10,CCCCCN1CC(O)=C(c2ccccc2)C1=N,-11.3% (inactive)
11,CC(Sc1nnc(Cc2ccc([N+](=O)[O-])cc2)o1)C(N)=O (stereo unspecified),-1.5% (inactive)
12,CCC(C)(C)c1ccc(Oc2ccc(NC(=O)COC(=O)C3=COCCO3)cc2)cc1,76.1% (active)
13,CCc1nc(C)ccc1OCC(=O)N(CC)CC,-6.3% (inactive)
14,Cc1ccc(NC(=O)CS(=O)CC(=O)N(c2ccccc2)C(C)C(=O)NC2CCCC2)cc1 (stereo unspecified),77.9% (active)
15,CCOc1ccc(C(CC(=O)O)NC(=O)COc2ccccc2)cc1 (stereo unspecified),5.2% (inactive)
16,O=C(Cn1nnc(-c2ccc3c(c2)OCO3)n1)NCc1ccco1,16.6% (inactive)
17,CC(=O)c1nn(-c2cccc(Br)c2)cc1C(=O)c1cccc2ccccc12,-72% (inactive)
18,O=C(NC(C(=O)NCCN1CCOCC1)C12CC3CC(CC(C3)C1)C2)C1CCCCC1 (stereo unspecified),18.3% (inactive)
19,Cc1sc2c(c1C)c(=O)n(-c1ccccc1)c1nncn21,-2.8% (inactive)
20,CCOc1ccc(C(=O)NCCCN2CCCC2=O)cc1,12.3% (inactive)
21,Cc1occc1C(=O)Nc1cccc(Cn2cccn2)c1,51.4% (active)
22,Clc1ccc(-c2cc(COc3ccccc3)no2)cc1Cl,-0.8% (inactive)
23,N#CC1=C(SCc2ccccc2)NC(=O)C(C#N)C12CCCC2 (stereo unspecified),46.5% (inactive)
